Measured values from PubChem BioAssay (Tox21).
Results filed as inconclusive are left out. Calls of active or inactive are those of the source. Unless noted, the call rests on the fitted dose curve; in most records, active means well fitted curve in the direction sought with a large enough effect in the repeat runs; inconclusive means weak or mixed curves; inactive means no such curve, though single readings can be large; an effect the other way counts as inactive or inconclusive.

Tests used:
[1] = A CellTox Green Cytotoxicity Assay to monitor cytotoxicity in HEK293 cells - 0 hour (AID 1224869); further: on the % scale 0 is the no-effect control and ±100 the full control effect; nearly all actives have a fitted effect of over 50% in size
Procedure, shortened: (§1)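 Seeding of HEK293 cells together with cytotoxicity dye preceded a 5 h incubation at 37 C/5% CO2. Test compounds in DMSO were then added and fluorescence monitored across 40 h.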

[2] = qHTS RealTime-Glo MT Cell Viability Assay in HepG2 cells - 40 hour (AID 1224870); further: nearly all actives have a fitted effect of over 50% in size; further: potency means the concentration at half of the fitted maximal effect; on activity change, negative = cytotoxic: on the % scale 0 is the no-effect control and ±100 the full control effect
Procedure, shortened: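 HepG2 cells mixed with RealTime-Glo MT reagents (NanoLuc plus cell-permeant prosubstrate) were seeded at 600 cells/well, incubated 5 h at 37 C/5% CO2, then pinned with compounds in DMSO; nonlytic luminescence tracked viability during 40 h treatment.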

[3] = A CellTox Green Cytotoxicity Assay to monitor cytotoxicity in HEK293 cells - 40 hour (AID 1224871); further: nearly all actives have a fitted effect of over 45% in size; further: potency means the concentration at half of the fitted maximal effect; on cytotoxicity increase: on the % scale 0 is the no-effect control and ±100 the full control effect
Procedure, shortened: as §1

[4] = qHTS RealTime-Glo MT Cell Viability Assay in HEK293 cells - 40 hour (AID 1224874); settings: RealTime-Glo luminescence; max response: hits give low values; further: nearly all actives have a fitted effect of over 50% in size; further: potency means the concentration at half of the fitted maximal effect
Procedure, shortened: (§2)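 Tox21 screen in HEK293 using RealTime-Glo MT chemistry, with cells and reagent co-dispensed. Luminescence proportional to viable cell number was captured at intervals during 40 h compound exposure at 37 C.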

[5] = A CellTox Green Cytotoxicity Assay to monitor cytotoxicity in HepG2 cells - 16 hour (AID 1224876); further: nearly all actives have a fitted effect of over 45% in size; further: potency means the concentration at half of the fitted maximal effect; on cytotoxicity increase: on the % scale 0 is the no-effect control and ±100 the full control effect
Procedure, shortened: (§3)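 Nonlytic assay: viable cells exclude the dye, so fluorescence scales with cell death. HepG2 at 600 cells/well, compounds added after 5 h, signal read across 40 h.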

[6] = A CellTox Green Cytotoxicity Assay to monitor cytotoxicity in HEK293 cells - 16 hour (AID 1224888); further: on the % scale 0 is the no-effect control and ±100 the full control effect; nearly all actives have a fitted effect of over 35% in size
Procedure, shortened: as §1

[7] = A CellTox Green Cytotoxicity Assay to monitor cytotoxicity in HepG2 cells - 8 hour (AID 1224890); further: on the % scale 0 is the no-effect control and ±100 the full control effect; nearly all actives have a fitted effect of over 45% in size
Procedure, shortened: as §3

[8] = qHTS assay to identify small molecule antagonists of the androgen receptor (AR) signaling pathway using the MDA cell line in the presence of 0.5 nM R1881 - cell viability counter screen (AID 1259242); further: nearly all actives have a fitted effect of over 45% in size; further: potency means the concentration at half of the fitted maximal effect
Procedure, shortened: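 R1881 at 0.5 nM final stimulated MDA-kb2 cells during 16 hr compound treatment at 37C. Cytotoxicity read: CellTiter-Fluor fluorescence after 30 min.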

[9] = qHTS assay to identify small molecule HDAC inhibitors - cell viability counter screen (AID 1259365); further: series mostly up to about 92 µM; on the % scale 0 is the no-effect control and ±100 the full control effect; nearly all actives have a fitted effect of over 50% in size
Procedure, shortened: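 Wild-type HCT-116 cells were seeded at 1,500 per well, incubated overnight at 37 C, then exposed to compounds in DMSO for 2hr. Viability was read by CellTiter-Glo luminescence after 30min at room temperature.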

[10] = qHTS assay to identify small molecule antagonists of the sonic hedgehog signaling (Shh) pathway (AID 1259369; calls by dose curve; further: nearly all actives have a fitted effect of over 45% in size; further: potency means the concentration at half of the fitted maximal effect)
Procedure, shortened: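 Conditioned medium drives Shh signalling in 3T3Gli1-Luc cells; compounds in DMSO co-applied, 24hr at 37 C, then luciferase luminescence.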

[11] = target: Estrogen receptor (Homo sapiens) (UniProt P03372); assay: qHTS assay to identify small molecule agonists of the estrogen receptor alpha (ER-alpha) signaling pathway in the presence of an antagonist (AID 1259383; calls by dose curve; further: top concentration of the series differs between compounds; on the % scale 0 is the no-effect control and ±100 the full control effect; nearly all actives have a fitted effect of over 15% in size)
Sequence of Estrogen receptor (Homo sapiens) (P03372 whole entry, looked up): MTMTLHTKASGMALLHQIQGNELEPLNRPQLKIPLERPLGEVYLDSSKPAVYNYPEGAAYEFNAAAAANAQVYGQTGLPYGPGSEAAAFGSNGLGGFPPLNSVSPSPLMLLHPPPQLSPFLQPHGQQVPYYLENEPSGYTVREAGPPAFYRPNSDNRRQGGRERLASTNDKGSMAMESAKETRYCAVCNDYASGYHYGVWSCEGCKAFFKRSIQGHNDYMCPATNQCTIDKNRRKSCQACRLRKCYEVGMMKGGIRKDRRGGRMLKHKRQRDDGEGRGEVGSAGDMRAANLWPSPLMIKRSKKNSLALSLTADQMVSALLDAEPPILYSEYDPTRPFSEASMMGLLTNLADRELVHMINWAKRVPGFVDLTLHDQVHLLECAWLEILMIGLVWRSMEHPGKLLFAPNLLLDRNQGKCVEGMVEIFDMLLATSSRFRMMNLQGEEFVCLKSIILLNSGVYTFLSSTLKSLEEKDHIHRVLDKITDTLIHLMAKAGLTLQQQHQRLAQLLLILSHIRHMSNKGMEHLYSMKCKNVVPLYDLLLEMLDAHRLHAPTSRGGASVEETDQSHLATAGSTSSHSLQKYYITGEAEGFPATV
Procedure, shortened: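 Using VM7Luc4E2 cells seeded 24hr before treatment, antagonist ICI-182,780 (10.0nM final) was added, followed by compounds at 15 concentrations. Plates incubated 22hr; ONE-Glo luminescence quantified reporter activity.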

[12] = qHTS assay to identify small molecule agonists of the estrogen receptor alpha (ER-alpha) signaling pathway in the presence of an antagonist - cell viability counter screen (AID 1259386);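 further: cells exposed to compounds for 22 h at 37 °C before the viability read; nearly all actives have a fitted effect of over 30% in size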; further: potency means the concentration at half of the fitted maximal effect
Procedure, shortened: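 ICI-182,780 at 10.0nM final accompanies the compound titration (15 concentrations, 22hr, 37C) on VM7Luc4E2 cells. The CellTiter-Fluor fluorescence readout runs in the same wells as the luciferase assay.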

[13] = qHTS assay to identify small molecule antagonists of the TGF-beta/Smad signaling pathway - cell viability counter screen (AID 1346824); further: nearly all actives have a fitted effect of over 50% in size; further: potency means the concentration at half of the fitted maximal effect
Procedure, shortened: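 SBE-bla HEK 293T cells were plated overnight at 37 C, then given compounds in DMSO plus TGF-beta1 (added as 0.25 ng/mL solution) for 5 hr. After the bla read, CellTiter-Glo was added to the same wells and luminescence read after 30 min at room temperature.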

[14] = target: Cytochrome P450 2C19 (Homo sapiens) (UniProt P33261); assay: Cytochrome P450 Family 2 Subfamily C Member 19 (CYP2C19) small molecule antagonists: luciferase reporter qHTS assay (AID 1671197); further: nearly all actives have a fitted effect of over 65% in size; further: potency means the concentration at half of the fitted maximal effect
Sequence of Cytochrome P450 2C19 (Homo sapiens) (P33261 whole entry, looked up): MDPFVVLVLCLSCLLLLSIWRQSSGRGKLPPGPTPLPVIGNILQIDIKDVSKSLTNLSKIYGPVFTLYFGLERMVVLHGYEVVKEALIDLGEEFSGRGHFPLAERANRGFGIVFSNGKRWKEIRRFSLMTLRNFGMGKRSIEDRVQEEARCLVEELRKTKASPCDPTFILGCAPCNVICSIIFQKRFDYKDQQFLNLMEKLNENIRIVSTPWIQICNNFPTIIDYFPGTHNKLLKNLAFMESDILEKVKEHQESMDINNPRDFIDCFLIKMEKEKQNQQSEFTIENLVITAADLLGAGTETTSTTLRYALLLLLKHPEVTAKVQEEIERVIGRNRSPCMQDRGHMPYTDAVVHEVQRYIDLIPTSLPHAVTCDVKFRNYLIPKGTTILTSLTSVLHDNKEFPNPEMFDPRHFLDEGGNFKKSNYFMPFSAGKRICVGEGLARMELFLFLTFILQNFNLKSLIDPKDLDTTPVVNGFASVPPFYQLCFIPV
Procedure, shortened: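 Enzyme-substrate mix with proluciferin substrate (P450-Glo CYP2C19 system) preincubated with compounds 10 min at room temperature; NADPH regeneration solution added, 37C for 1 h; detection reagent stops reaction, luminescence read after 20 min. Ketoconazole positive control.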

[15] = target: Voltage-gated inwardly rectifying potassium channel KCNH2 (Homo sapiens) (UniProt Q12809); assay: Human Ether-a-go-go-Related Gene (hERG) channel small molecule antagonists: fluorescence cell-based qHTS assay (AID 1671200); further: nearly all actives have a fitted effect of over 50% in size; further: potency means the concentration at half of the fitted maximal effect;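 on activity change, negative = inhibition: hERG-expressing U2OS cells given a thallium stimulus after FluxOR II dye loading; series mostly up to about 77 µM; on the % scale 0 is the no-effect control and ±100 the full control effect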
Sequence of Voltage-gated inwardly rectifying potassium channel KCNH2 (Homo sapiens) (Q12809 whole entry, looked up): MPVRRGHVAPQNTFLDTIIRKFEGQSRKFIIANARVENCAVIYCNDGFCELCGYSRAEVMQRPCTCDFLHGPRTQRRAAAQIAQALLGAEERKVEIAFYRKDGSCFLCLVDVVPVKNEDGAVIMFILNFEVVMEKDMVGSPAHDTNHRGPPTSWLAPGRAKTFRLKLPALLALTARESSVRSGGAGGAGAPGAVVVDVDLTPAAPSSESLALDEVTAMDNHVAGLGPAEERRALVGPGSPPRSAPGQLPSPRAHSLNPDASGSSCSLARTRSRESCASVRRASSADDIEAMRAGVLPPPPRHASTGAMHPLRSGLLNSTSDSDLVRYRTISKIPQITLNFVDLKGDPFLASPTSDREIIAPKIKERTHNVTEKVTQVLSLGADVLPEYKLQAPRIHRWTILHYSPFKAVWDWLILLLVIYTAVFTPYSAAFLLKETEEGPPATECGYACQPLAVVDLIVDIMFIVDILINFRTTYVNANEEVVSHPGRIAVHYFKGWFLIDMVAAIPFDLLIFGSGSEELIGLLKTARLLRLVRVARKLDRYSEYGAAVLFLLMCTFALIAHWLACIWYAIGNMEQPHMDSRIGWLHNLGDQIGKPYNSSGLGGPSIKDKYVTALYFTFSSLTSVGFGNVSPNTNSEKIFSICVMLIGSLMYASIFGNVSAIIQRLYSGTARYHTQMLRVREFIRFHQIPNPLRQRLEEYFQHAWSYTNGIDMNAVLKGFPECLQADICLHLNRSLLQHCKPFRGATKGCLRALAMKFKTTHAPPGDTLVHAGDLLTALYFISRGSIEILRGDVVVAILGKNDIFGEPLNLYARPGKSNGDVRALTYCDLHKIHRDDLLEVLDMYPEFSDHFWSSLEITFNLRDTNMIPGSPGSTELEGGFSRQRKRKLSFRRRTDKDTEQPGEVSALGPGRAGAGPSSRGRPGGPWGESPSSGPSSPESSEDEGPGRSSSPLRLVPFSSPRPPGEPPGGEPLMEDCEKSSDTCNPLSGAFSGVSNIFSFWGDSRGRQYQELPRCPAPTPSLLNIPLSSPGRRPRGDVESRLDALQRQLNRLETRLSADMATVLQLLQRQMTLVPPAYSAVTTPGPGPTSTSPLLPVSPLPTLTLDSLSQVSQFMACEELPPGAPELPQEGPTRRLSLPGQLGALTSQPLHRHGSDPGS
Procedure, shortened: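 U2OS cells expressing the channel were plated at 1000 cells/well, incubated overnight at 37 C, then loaded with FluxOR II thallium-sensitive dye for 1 h at room temperature in the dark, with a further 10 min at room temperature before stimulation.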

[16] = qHTS assay for small molecule agonists of the p53 signaling pathway (AID 651631; calls by dose curve; further: potency means the concentration at half of the fitted maximal effect; nearly all actives have a fitted effect of over 15% in size)
Procedure, shortened: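 HCT-116 cells carrying a stable p53 response element–beta-lactamase reporter were plated, rested 5 h at 37 °C, then exposed to compound in DMSO for 16 h at 37 °C; reporter activity was read as FRET substrate fluorescence after 2 h at room temperature.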

[17] = qHTS RealTime-Glo MT Cell Viability Assay in HEK293 cells - 0 hour (AID 1224880)
Procedure, shortened: as §2

[18] = qHTS RealTime-Glo MT Cell Viability Assay in HepG2 cells - 0 hour (AID 1224889)
Procedure, shortened: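 HepG2 cells were seeded at 600 cells/well together with NanoLuc luciferase and a cell-permeant prosubstrate, preincubated 5 h at 37 C/5% CO2, then pin-dosed with compounds in DMSO. Nonlytic luminescence from viable cells was read at each time point.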

[19] = qHTS assay to identify small molecule antagonists of the estrogen receptor alpha (ER-alpha) signaling pathway using the BG1 cell line in the presence of 0.1 nM 17-beta-estradiol - cell viability counter screen (AID 1259241); further: on the % scale 0 is the no-effect control and ±100 the full control effect; nearly all actives have a fitted effect of over 40% in size
Procedure, shortened: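 VM7Luc4E2 cells (endogenous ER-alpha, 4×ERE-luciferase), hormone-starved 5 days in charcoal-stripped FBS, were treated with compounds plus 0.1 nM 17beta-estradiol for 22 hr at 37C; viability read in same wells as CellTiter-Fluor live-cell protease fluorescence.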

[20] = qHTS assay to identify small molecule agonists of the sonic hedgehog signaling (Shh) pathway - cell viability counter screen (AID 1259366); further: nearly all actives have a fitted effect of over 50% in size; further: potency means the concentration at half of the fitted maximal effect
Procedure, shortened: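 NIH/3T3-derived 3T3 Gli1-Luc cells (stable Gli1-responsive firefly luciferase reporter) were seeded, rested 4 hr at 37 C/5% CO2, then exposed to compounds in DMSO for 24 hr; viability was read by CellTiter-Fluor fluorescence in the same wells.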

CO/C=C(/C(=O)OC)c1ccccc1Oc1cc(Oc2ccccc2C#N)ncn1
inactive: Potency [1] | Potency [2] | Potency [5] | Potency [6] | Potency [7] | outcome [9] | outcome [11] | Potency [15]
active: Potency [3] 4.9 µM | Potency [4] 33.8 µM | Potency [8] 24.3 µM | Potency [10] 0.327 µM | Potency [12] 21.7 µM | Potency [13] 34.7 µM | Potency [14] 2.39 µM

COc1ccc(C(c2ccc(OC)cc2)C(Cl)(Cl)Cl)cc1
active: Potency [16] 30.6 µM | Potency [4] 52.6 µM | Potency [10] 21.6 µM | Potency [14] 0.354 µM
inactive: Potency [1] | Potency [2] | Potency [3] | Potency [5] | outcome [17] | Potency [6] | Potency [18] | Potency [7] | Potency [19] | Potency [8] | outcome [9] | Potency [20] | outcome [11] | Potency [13]

Oc1c(I)cc(I)cc1I
inactive: Potency [1] | Potency [2] | Potency [3] | max response [4] -25% | Potency [5] | outcome [17] | Potency [6] | Potency [18] | Potency [7] | Potency [19] | Potency [8] | outcome [9] | Potency [20] | outcome [11] | Potency [12] | Potency [13] | Potency [15]

O=C(c1ccccc1)C(Cl)Cl
inactive: Potency [1] | Potency [2] | Potency [5] | outcome [17] | Potency [6] | Potency [18] | Potency [7] | Potency [19] | Potency [8] | outcome [11] | Potency [12] | Potency [13] | Potency [14]
active: Potency [3] 34.7 µM | Potency [4] 38.9 µM | Potency [20] 68.6 µM | Potency [10] 30.6 µM

Cc1ccc2nc3sc(=O)sc3nc2c1
active: Potency [14] 16.9 µM
inactive: cytotoxicity [1] -0.433% [at 15.8 µM] | activity change, negative = cytotoxic [2] -11.2% [at 15.8 µM] | cytotoxicity increase [3] -10.2% [at 15.8 µM] | max response [4] 3.19% | cytotoxicity increase [5] -9.02% [at 15.8 µM] | activity change, negative = cytotoxicity [17] -3.58% [at 15.8 µM] | activity change [6] -2.03% [at 15.8 µM, hits give high values] | activity change, negative = cytotoxicity [18] 15.7% [at 15.8 µM] | cytotoxicity increase [7] -5.93% [at 15.8 µM] | activity change, negative = cytotoxicity [19] 1.06% [at 19 µM] | viability change, negative = cytotoxic [8] -14.8% [at 19 µM] | activity change, negative = cytotoxicity [9] 4.09% [at 19 µM] | viability change, negative = cytotoxic [20] -7.48% [at 19 µM] | activity change, negative = inhibition [10] -28.1% [at 19 µM] | activation [11] -0.0346% [at 19 µM] | activity change, negative = cytotoxicity [12] -6.53% [at 19 µM] | viability change, negative = cytotoxic [13] 2.33% [at 15.8 µM] | activity change, negative = inhibition [15] 2.68% [at 15.8 µM]

CC(c1ccccc1)(c1ccc(O)cc1)c1ccc(O)cc1
active: Potency [4] 43.6 µM | Potency [20] 68.6 µM | Potency [10] 21.7 µM | Potency [14] 8.94 µM
inactive: Potency [1] | Potency [2] | Potency [18] | Potency [19] | Potency [8] | outcome [9] | outcome [11] | Potency [12] | Potency [13] | Potency [15]

c1ccc2c(c1)Sc1ccccc1N2CC1CN2CCC1CC2 (stereo not drawn)
active: Potency [2] 21.3 µM | Potency [3] 26.8 µM | Potency [4] 23.9 µM | Potency [5] 23.9 µM | Potency [8] 29.8 µM | Potency [20] 11.9 µM | Potency [10] 9.44 µM | Potency [15] 5.35 µM
inactive: Potency [1] | Potency [19] | outcome [9] | Potency [12] | Potency [13]
